{
  "source": "PubChem BioAssay AID1259251",
  "about": "(The Scripps Research Institute Molecular Screening Center, 2017)",
  "note": "The whole screen tested about 30,000 compounds, of which about 580 (1.9%) were called active. The full list was thinned out, with actives kept by preference. Unmarked numbers belong to inactive results. Cut-off read from the data, not from the text of the source: active = inhibition above about 43%; inactive = the rest.",
  "data": [
    {"target": "Serine/threonine-protein kinase ULK1 (Homo sapiens) (UniProt O75385)", "sequence (O75385 whole entry, looked up)": "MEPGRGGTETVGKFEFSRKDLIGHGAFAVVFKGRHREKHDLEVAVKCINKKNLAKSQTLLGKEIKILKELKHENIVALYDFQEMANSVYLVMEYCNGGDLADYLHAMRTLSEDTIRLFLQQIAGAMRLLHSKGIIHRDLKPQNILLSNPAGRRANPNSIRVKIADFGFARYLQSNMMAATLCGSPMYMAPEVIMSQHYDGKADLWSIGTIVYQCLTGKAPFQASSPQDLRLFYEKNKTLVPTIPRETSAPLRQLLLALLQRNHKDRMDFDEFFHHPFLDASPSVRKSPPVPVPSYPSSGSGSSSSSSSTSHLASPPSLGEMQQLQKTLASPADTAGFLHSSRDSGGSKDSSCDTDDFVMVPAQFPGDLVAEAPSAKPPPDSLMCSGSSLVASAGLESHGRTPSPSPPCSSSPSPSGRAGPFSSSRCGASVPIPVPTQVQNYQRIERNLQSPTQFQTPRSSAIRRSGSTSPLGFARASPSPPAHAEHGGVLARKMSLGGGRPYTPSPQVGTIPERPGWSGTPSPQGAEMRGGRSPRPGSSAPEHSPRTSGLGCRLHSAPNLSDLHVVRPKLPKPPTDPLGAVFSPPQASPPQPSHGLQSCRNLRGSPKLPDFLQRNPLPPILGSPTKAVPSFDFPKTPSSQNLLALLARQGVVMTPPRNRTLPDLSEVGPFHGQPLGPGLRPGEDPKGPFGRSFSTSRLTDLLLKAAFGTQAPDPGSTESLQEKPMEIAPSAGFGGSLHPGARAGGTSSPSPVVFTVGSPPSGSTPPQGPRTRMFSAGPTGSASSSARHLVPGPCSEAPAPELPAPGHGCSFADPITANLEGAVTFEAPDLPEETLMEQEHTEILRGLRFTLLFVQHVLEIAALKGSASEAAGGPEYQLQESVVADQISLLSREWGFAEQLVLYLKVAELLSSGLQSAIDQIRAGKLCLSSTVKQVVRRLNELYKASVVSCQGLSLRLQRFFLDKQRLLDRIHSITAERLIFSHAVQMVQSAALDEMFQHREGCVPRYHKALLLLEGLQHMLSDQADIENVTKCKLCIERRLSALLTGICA", "assay": "inhibition of human autophagy kinase ULK1 – biochemical, AlphaScreen, primary screen (AID 1259251);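 note: 0% = median of compound wells and 100% = no enzyme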", "conditions": "AlphaScreen Atg13 phosphorylation by ULK1, luminescence; at 5.96 µM; active compounds read high", "values": [
      {"molecule": "COc1cc(Nc2nc(NCc3cccc(C(F)(F)F)c3)c3[nH]cnc3n2)cc(OC)c1OC", "inhibition": "47.7% (active)"},
      {"molecule": "Cc1noc(C)c1-c1nc(N)c2ncn(-c3ccccc3)c2n1", "inhibition": "29.2%"},
      {"molecule": "Cc1cnnn1-c1ccc(Nc2nccc(-c3cc(C#N)cc(N4CCOCC4)c3)n2)cc1", "inhibition": "14.1%"},
      {"molecule": "O=C(NCCc1ccc(O)cc1)c1csc(Nc2ccc(N3CCOCC3)cc2)n1", "inhibition": "13.3%"},
      {"molecule": "N#Cc1cccc(-c2ccnc(Nc3ccc(N4CCOCC4)cc3)n2)c1", "inhibition": "7.92%"},
      {"molecule": "O=C(Nc1ccc(-c2cn[nH]c2)cc1)C1CCc2ccccc2O1", "note": "(stereo unspecified)", "inhibition": "12.4%"},
      {"molecule": "FC(F)(F)c1ccc(Cn2cnc3c(Nc4ccccc4)nc(N4CCN(c5ccccn5)CC4)nc32)cc1", "inhibition": "-7.96%"},
      {"molecule": "O=C(NCCc1ccc(O)cc1)c1csc(Nc2cnccn2)n1", "inhibition": "12.4%"},
      {"molecule": "O=C(NCCO)c1cc(Nc2ccc3[nH]ncc3c2)ccn1", "inhibition": "-10.8%"},
      {"molecule": "CC(=O)OCc1nc2ccc(-c3ccncc3)cc2[nH]1", "inhibition": "-6.82%"},
      {"molecule": "CCN(CC)CCNC(=O)c1ccc(Nc2cc(Nc3ccccc3C(=O)NC)c(C(F)(F)F)cn2)c(C)c1", "inhibition": "88.5% (active)"},
      {"molecule": "O=C(NC1CCN(Cc2ccccc2)CC1)c1cccc(-c2cccs2)n1", "inhibition": "-5.23%"},
      {"molecule": "CN(C)c1cccc(Nc2cc(C(=O)NC3CC3)c3ccccc3n2)c1", "inhibition": "4.11%"},
      {"molecule": "COC1CCN(c2ncn(-c3ccc(Nc4nccc(-c5cncc(N6CCOCC6)c5)n4)cc3)n2)CC1", "inhibition": "-6.75%"},
      {"molecule": "CC(NC(=O)C(C(=O)c1ccccc1)n1ccccc1=O)c1ccccc1", "note": "(stereo unspecified)", "inhibition": "1.21%"},
      {"molecule": "COc1cc2nc(Nc3nccc4ccccc34)nc(NCc3cccc(C(F)(F)F)c3)c2cc1OC", "inhibition": "-3.82%"},
      {"molecule": "Cc1nc(C)n(-c2ccc(Nc3ncc4ccc(-c5cnn(C)c5)cc4n3)cc2)n1", "inhibition": "75.2% (active)"},
      {"molecule": "COc1cc2nc(Nc3ccccc3)nc(NCc3cccc(C(F)(F)F)c3)c2cc1OC", "inhibition": "-26.9%"},
      {"molecule": "COc1ccc(C2=NC(C)(C)NC(c3ccccc3O)C2)cc1", "note": "(stereo unspecified)", "inhibition": "22.6%"},
      {"molecule": "COc1nc(Nc2ccccc2)nc(-c2ccc(C(=O)NC3CC3)cc2)n1", "inhibition": "22.8%"},
      {"molecule": "C1=C2[C@@H](c3ccccc3)N3CCC[C@@H]3[C@H]3CCC[C@@]23OCC1", "inhibition": "-9.95%"},
      {"molecule": "CNC(=O)c1cc(F)ccc1Nc1cc(Nc2ccc3[nH]ncc3c2)ncc1C(F)(F)F", "inhibition": "78.3% (active)"},
      {"molecule": "COc1ccc(CCNc2cc(-c3csc4ccccc34)ncn2)cc1", "inhibition": "-12%"},
      {"molecule": "c1ccc(CN2CCC(Nc3nc(NCCOc4ccccc4)c4[nH]cnc4n3)CC2)cc1", "inhibition": "-28%"},
      {"molecule": "Cc1ncn(-c2ccc(Nc3nccc(-c4cc(C#N)cc(NC5CCN(C)CC5)c4)n3)cc2)n1", "inhibition": "3.12%"},
      {"molecule": "CC(C)N(CCNC(=O)C1CCN(c2ccc(Nc3ccccc3)nn2)CC1)C(C)C", "inhibition": "0.63%"},
      {"molecule": "COc1ccc2c(c1)CC(C(=O)Nc1ccc(-c3cn[nH]c3)cc1OCCN(C)C)CO2", "note": "(stereo unspecified)", "inhibition": "7.42%"},
      {"molecule": "Cn1cc(-c2ccc3cnc(Nc4ccc(-n5cnc(N6CCOCC6)n5)cc4)nc3c2-c2cnn(C)c2)cn1", "inhibition": "51.5% (active)"},
      {"molecule": "COc1cc(Nc2cc(N3CCN(Cc4ccc5c(c4)OCO5)CC3)ncn2)cc(OC)c1OC", "inhibition": "-5.38%"},
      {"molecule": "c1cc(-c2ocnc2-c2ncco2)cc(Nc2ccc(N3CCOCC3)cc2)n1", "inhibition": "-5.51%"},
      {"molecule": "CN1CCc2nc(NC(=O)c3ccc(Cl)cc3Cl)sc2C1", "inhibition": "-7.21%"},
      {"molecule": "CC(C)n1cnc2c(Nc3ccc(N4CCOCC4)cc3)nc(NC3CCC(O)CC3)nc21", "note": "(stereo unspecified)", "inhibition": "43.6% (active)"},
      {"molecule": "CCN(CC)C(=O)C1CCCN(c2nc(NCCOc3ccccc3)c3ncn(C(C)C)c3n2)C1", "note": "(stereo unspecified)", "inhibition": "4.04%"},
      {"molecule": "COc1cc(NC(=O)c2ccnc(-c3c(C)noc3C)c2)cc(OC)c1OC", "inhibition": "3.86%"},
      {"molecule": "O=C1CCCN1CCCNc1nc(Nc2cnccn2)nc2nc[nH]c12", "inhibition": "-13.6%"},
      {"molecule": "CNC(=O)c1ccccc1Nc1cc(NC(=O)C2(c3ccccc3)CC2)ncc1C(F)(F)F", "inhibition": "-23.5%"},
      {"molecule": "O=C(NCCOc1ccccc1)c1ccc2nc(N3CCN(Cc4ccc5c(c4)OCO5)CC3)sc2c1", "inhibition": "1.44%"},
      {"molecule": "CN1CCN(C(=O)c2ccc(-c3cc(NCc4cccc(C(F)(F)F)c4)ncn3)cc2)CC1", "inhibition": "-4.67%"},
      {"molecule": "CC(C)N(CCNC(=O)c1ccnc(Nc2ccc(C(F)(F)F)cc2)c1)C(C)C", "inhibition": "-25.3%"},
      {"molecule": "c1ccc(CN2CCC(Nc3nc(-c4ccccc4)nc4c3ncn4C3CCCCC3)CC2)cc1", "inhibition": "-30.6%"},
      {"molecule": "Cc1ncc2c(NCCCN3CCOCC3)nc3ccccc3n12", "inhibition": "12.3%"},
      {"molecule": "CCCNC(=O)c1ccc2nc(-c3c(C)nn(C)c3C)sc2c1", "inhibition": "1.04%"},
      {"molecule": "COc1cc2nc(Nc3ccc(-n4ccnc4)cc3)nc(Nc3cc(OC)c(OC)c(OC)c3)c2cc1OC", "inhibition": "-15.5%"},
      {"molecule": "Cc1cc(NC2CC2)nc(N2CCCC2CO)n1", "note": "(stereo unspecified)", "inhibition": "-3.85%"},
      {"molecule": "COc1cc2nc(-c3cccc(N)c3)nc(NCCN3CCOCC3)c2cc1OC", "inhibition": "-4.6%"},
      {"molecule": "O=C(Nc1ccc(N2CCOCC2)cc1)c1ccc2nc(Nc3ccncc3)sc2c1", "inhibition": "52.9% (active)"},
      {"molecule": "O=C(NCc1ccccc1)c1csc(Nc2ccc(N3CCOCC3)cc2)n1", "inhibition": "25.3%"},
      {"molecule": "Cc1ccc(-c2ncn(-c3ccc(Nc4nccc(-c5cc(C#N)cc(N6CCCC(O)C6)c5)n4)cc3)n2)cn1", "note": "(stereo unspecified)", "inhibition": "0.75%"},
      {"molecule": "O=C(NCCc1cccnc1)c1ccc2c(c1)CC(c1nc3ccc(-c4cn[nH]c4)cc3c(=O)[nH]1)CO2", "note": "(stereo unspecified)", "inhibition": "1.53%"},
      {"molecule": "CCCNC(=O)Cc1cn(-c2ccc(Nc3ccc(-n4ccnc4)cc3)nn2)c2ccccc12", "inhibition": "0.04%"},
      {"molecule": "CC(C)n1cnc2c(Nc3ccc(N4CCOCC4)cc3)nc(Nc3ccncc3)nc21", "inhibition": "55.3% (active)"},
      {"molecule": "CC1(C(=O)Nc2ccc(-c3cn[nH]c3)cc2)COc2ccccc2C1", "note": "(stereo unspecified)", "inhibition": "-8.37%"},
      {"molecule": "O=C(Nc1ccc(N2CCOCC2)cc1)c1csc(Nc2ccc(-n3ccnc3)cc2)n1", "inhibition": "47.9% (active)"},
      {"molecule": "CC(=O)Nc1ccc(Nc2ncnc3nc(N4CCOCC4)[nH]c23)cc1", "inhibition": "-7.72%"},
      {"molecule": "c1ccc(N2CCN(c3nc(NCCN4CCOCC4)c4ncn(C5CCCCC5)c4n3)CC2)nc1", "inhibition": "-0.56%"},
      {"molecule": "O=C(NC1CCN(Cc2ccccc2)CC1)c1cc(Cl)nc2ccccc12", "inhibition": "2.89%"},
      {"molecule": "CC(=O)c1cccc(-c2nc3c(Nc4ccc(N5CCOCC5)cc4)ncnc3n2C(C)C)c1", "inhibition": "67.5% (active)"},
      {"molecule": "CNC(=O)c1ccccc1Nc1ccnc(Nc2ccc(N3CCOCC3)cc2)c1", "inhibition": "6.96%"},
      {"molecule": "CC(C)c1nc2ccc(-c3ccnn3C)cc2c(=O)[nH]1", "inhibition": "-1.76%"},
      {"molecule": "COc1ccc(CNC(=O)c2c[nH]c3cc(-c4cn[nH]c4)ccc23)cc1", "inhibition": "-3.48%"},
      {"molecule": "COCCNc1cc(-c2ccc(F)cc2)nc(C)n1", "inhibition": "0.77%"},
      {"molecule": "CC(C)(C)c1ccc(S(=O)(=O)NCc2nc(-c3ccncc3)n[nH]2)cc1", "inhibition": "2.8%"},
      {"molecule": "CNC(=O)c1ccccc1Nc1cc(Nc2ccc(C(=O)N(C)C)cc2)ncc1C(F)(F)F", "inhibition": "86.4% (active)"},
      {"molecule": "Cc1cnc(-c2c(C)nn(C)c2C)nc1NCCN1CCOCC1", "inhibition": "3.9%"},
      {"molecule": "OCC1CCCN1c1nc2ncnc(NC3CC3)c2[nH]1", "note": "(stereo unspecified)", "inhibition": "1.11%"},
      {"molecule": "O=C1CCCN1CCCNc1nc(-c2ccccc2)nc2nc[nH]c12", "inhibition": "9.26%"},
      {"molecule": "COc1cccc(CN(CC2CC2)C(=O)Nc2ccc(-c3cn[nH]c3)cc2OC)c1", "inhibition": "-27.8%"},
      {"molecule": "CC(C)(C)NC(=O)N1CCCN(c2ccc(S(C)(=O)=O)cc2)CC1", "inhibition": "6.31%"},
      {"molecule": "Fc1cc(-c2nc(Nc3ccc(CN4CCOCC4)cc3)ncc2F)cc(N2CCOCC2)c1", "inhibition": "13.5%"},
      {"molecule": "COc1ccc(CCNC(=O)c2cnc(-c3cccs3)s2)cc1", "inhibition": "-2.76%"},
      {"molecule": "Cc1cnc(-c2c(C)noc2C)nc1Nc1ccc(N2CCOCC2)cc1", "inhibition": "-1.73%"},
      {"molecule": "CCN(CC)C(=O)C1CCCN(c2cccc(C(=O)NCc3nc4ccccc4[nH]3)c2)C1", "note": "(stereo unspecified)", "inhibition": "7.49%"},
      {"molecule": "O=C(NCc1cccnc1)c1cccc(Nc2ccc(N3CCOCC3)cc2)n1", "inhibition": "5.75%"},
      {"molecule": "Cn1cc(-c2cc(Nc3ccc(-n4cnc(N5CCC(O)CC5)n4)cc3)ncc2Cl)cn1", "inhibition": "-17%"},
      {"molecule": "c1ccc(-n2cnc(-c3ccnc(Nc4ccc(N5CCOCC5)cc4)c3)n2)cc1", "inhibition": "-3.17%"},
      {"molecule": "CN(C)c1cccc(Nc2nc(NCCO)c3[nH]cnc3n2)c1", "inhibition": "15.6%"},
      {"molecule": "O=C(Oc1ccc([N+](=O)[O-])cc1)c1ccc2c(c1)C(=O)N(c1ccc([N+](=O)[O-])cc1)C2=O", "inhibition": "8.64%"},
      {"molecule": "Cc1cccc(C(=O)NCc2ccccc2)c1N1CCC2(CC1)OCCO2", "inhibition": "4.05%"},
      {"molecule": "COc1ccc(-c2nc3ncnc(NCCc4ccc(O)cc4)c3[nH]2)cn1", "inhibition": "-9.33%"},
      {"molecule": "CCN(CC)CCOc1ccc(Nc2cc(Nc3ccccc3C(=O)NC)c(C(F)(F)F)cn2)c(OC)c1", "inhibition": "91.6% (active)"},
      {"molecule": "CC(=O)Nc1ccc(Nc2cc(Nc3ccccn3)nc(N)n2)cc1", "inhibition": "-21.9%"},
      {"molecule": "O=C(Nc1ccc2[nH]ncc2c1)[C@@H]1C[C@H](O)CN1C(=O)Cc1ccc(Br)cc1", "inhibition": "5.62%"},
      {"molecule": "O=C(NCc1nc2ccccc2[nH]1)c1csc(Nc2cnccn2)n1", "inhibition": "46.6% (active)"},
      {"molecule": "COc1ccc(-c2nc3ncnc(NCCN4CCOCC4)c3[nH]2)cc1", "inhibition": "0.53%"},
      {"molecule": "Cn1cc(-c2nc(Nc3ccc(-n4cnc(N5CCC(O)CC5)n4)cc3)ncc2Br)cn1", "inhibition": "85.1% (active)"},
      {"molecule": "O=C1CCCN1CCn1cnc2c(NCc3cccc(C(F)(F)F)c3)nc(Nc3nccc4ccccc34)nc21", "inhibition": "-5.58%"}
    ]}
  ]
}
